Measured values taken from PubChem BioAssay (Tox21).
Records with an inconclusive call do not appear. Activity calls are given as the source filed them. Unless noted, calls follow the shape of the full dose curve.

Experiments:
[1] = Nuclear factor erythroid 2-related factor 2/antioxidant responsive element (Nrf2/ARE) small molecule agonists: qHTS cell viability counter screen in human keratinocytes (AID 1919968; active = well fitted curve in the direction sought with a large enough effect in the repeat runs; an effect the other way counts as inactive or inconclusive; also: nearly all actives have a fitted effect of over 55% in size; also: potency is read from the fitted curve at half-maximal effect)
Procedure, shortened: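 Stably transfected HaCaT (KeratinoSens), 1,500/well. Test agents in DMSO were applied for 23 h, 37 C/5% CO2. CellTiter-Fluor was incubated 1 h before the fluorescence read.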

[2] = Nuclear factor erythroid 2-related factor 2/antioxidant responsive element (Nrf2/ARE) small molecule agonists: luciferase reporter gene qHTS assay in human keratinocytes (AID 1919969); also: nearly all actives have a fitted effect of over 35% in size
[3] = molecular target: Gonadotropin-releasing hormone receptor (Homo sapiens) (UniProt P30968); test: Human gonadotropin-releasing hormone receptor (GnRHR) small molecule agonists, calcium flux assay in GnRHR-HEK293 cells (AID 1920063); also: nearly all actives have a fitted effect of over 35% in size
Procedure, shortened: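 Stable human GnRHR HEK293 line. 18 h plating, then calcium dye for 1 h at 37 C. Agonist-mode compound addition from DMSO stocks; fluorescence monitored 3 min.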

[4] = molecular target: KiSS-1 receptor (Homo sapiens) (UniProt Q969F8); test: Human kisspeptin (KISS1R) small molecule agonists, calcium flux assay in KISS1R-HEK293 cells (AID 1920064; active = well fitted curve in the direction sought with a large enough effect in the repeat runs; an effect the other way counts as inactive or inconclusive)
Procedure, shortened: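 After overnight (18 h) culture at 37 C/5% CO2, human KISS1R-HEK293 cells received calcium dye for 1 h, then test compound; emission at 540 nm (excitation 480 nm) was tracked for 3 min.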

[5] = G protein-coupled receptor (GPCR) small molecule agonists, calcium flux assay: HEK293 wild type cell line counter screen (AID 1920065)
Procedure, shortened: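 Following 18 h incubation at 37 C/5% CO2, plates got calcium dye for 1 h; compounds, ATP or DMSO were then pinned in and fluorescence followed kinetically (480/540 nm).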

[6] = p53 small molecule agonists, cell-based qHTS assay with human liver microsomes (AID 1963577)
Procedure, shortened: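 Cells carrying a p53-responsive bla reporter were rested 5 h (37 C, 5% CO2) before compound transfer. Human liver microsomes plus NADPH, 0.5 mg/mL final apiece, supplied metabolism during the 16 h 37 C exposure.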

[7] = p53 small molecule agonists, cell-based qHTS assay with rat liver microsomes (AID 1963578)
Procedure, shortened: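 Fluorescence from a beta-lactamase reporter under a p53 response element was measured after cells had been incubated 16 h at 37 C with test compound and rat liver microsomes plus NADPH (0.5 mg/mL final each).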

[8] = p53 small molecule agonists, cell-based qHTS assay: qHTS cell viability counter screen (AID 1963581); also: nearly all actives have a fitted effect of over 45% in size
Procedure, shortened: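 qHTS counter screen: 16 h compound exposure at 37 C of p53RE-bla HCT-116 cells (4,000 per well, seeded 5 h prior), cell viability by ATP luminescence.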

[9] = p53 small molecule agonists, cell-based qHTS assay (AID 1963582; active = well fitted activation curve with a large enough effect in the signal ratio in the repeat runs, not every such curve was filed as active; the % refers to the signal ratio)
Procedure, shortened: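 Measured: fluorescence from cleaved LiveBLAzer substrate. System: p53RE-bla cells, 16 h compound treatment at 37 C, 2 h substrate step at room temperature.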

[10] = molecular target: 5-hydroxytryptamine receptor 2A (Homo sapiens) (UniProt P28223); test: 5-hydroxytryptamine receptor 2A (HTR2A) small molecule antagonists, cell-based qHTS assay (AID 1963586); also: nearly all actives have a fitted effect of over 45% in size
Procedure, shortened: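 CHO cells stably expressing human HTR2A were plated for 18 h at 37 C, then loaded with calcium dye for 1 h. Compounds were preincubated 5 min at room temperature before DOI (4 nM solution) was added. Kinetic fluorescence was read for 3 min.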

[11] = molecular target: 5-hydroxytryptamine receptor 2A (Homo sapiens) (UniProt P28223); test: 5-hydroxytryptamine receptor 2A (HTR2A) small molecule agonists, cell-based qHTS assay (AID 1963587); also: nearly all actives have a fitted effect of over 30% in size
Procedure, shortened: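 Kinetic calcium-flux fluorescence (2 min, 1 sec intervals) after compound addition in agonist mode. HTR2A-CHO cells were cultured 18 h, then dye-loaded 1 h at 37 C.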

[12] = molecular target: Muscarinic acetylcholine receptor M1 (Homo sapiens) (UniProt P11229); test: Cholinergic receptor muscarinic 1 (CHRM1) small molecule antagonists, cell-based qHTS assay (AID 1963588); also: nearly all actives have a fitted effect of over 40% in size
Procedure, shortened: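 Compounds were tested at 15 concentrations in three independent runs. Dye-loaded CHRM1-CHO cells were exposed 5 min at room temperature before stimulation by acetylcholine added at 50nM. Intracellular calcium was read kinetically on FDSS for 3 min.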

[13] = molecular target: Muscarinic acetylcholine receptor M1 (Homo sapiens) (UniProt P11229); test: Cholinergic receptor muscarinic 1 (CHRM1) small molecule agonists, cell-based qHTS assay (AID 1963589); also: nearly all actives have a fitted effect of over 35% in size
Procedure, shortened: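 Kinetic fluorescence (1 s intervals) of calcium-sensitive dye in human M1 CHO cells after compound addition; cells pre-incubated 18 h at 37 C/5% CO2 and dye-loaded 1 h.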

[14] = cAMP Responsive Elements (CRE) small molecule antagonists, cell-based qHTS assay (AID 1963591; active = well fitted inhibition curve with a large enough effect in the signal ratio in the repeat runs, not every such curve was filed as active; the % refers to the signal ratio)
Procedure, shortened: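 Reporter line CRE-bla HEK 293T in dialyzed-FBS DMEM; cells preincubated 18 h, treated 3 h with compound plus NKH477 (0.25 uM final); LiveBLAzer FRET, 2 h RT.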

[15] = molecular target: Beta-2 adrenergic receptor (Homo sapiens) (UniProt P07550); test: Adrenergic beta2 receptor (ADRB2) small molecule antagonists, cell-based qHTS assay (AID 1963592); also: series mostly up to about 92 µM; nearly all actives have a fitted effect of over 50% in size
Procedure, shortened: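 Assay format: CHO-ADRB2 cells, 18-20hr seeding at 37C/5% CO2, then compound plus 1nM isoproterenol agonist mix for 0.5hr RT. Homogeneous time-resolved fluorescence cAMP detection after 1hr, expressed as 665/615 nm ratio.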

[16] = molecular target: D(2) dopamine receptor (Homo sapiens) (UniProt P14416); test: Dopamine D2 receptor (DRD2) small molecule agonists, cell-based qHTS assay (AID 1963594); also: nearly all actives have a fitted effect of over 35% in size
Procedure, shortened: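 cAMP accumulation in DRD2-HEK293 cells measured by HTRF after 1 h detection; compounds added 10 min before NKH477 (200nM […]) forskolin-analogue stimulation, 30 min at room temperature, with Ro20-1724 present at 0.1 mM final.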

[17] = molecular target: D(2) dopamine receptor (Homo sapiens) (UniProt P14416); test: Dopamine D2 receptor (DRD2) small molecule antagonists, cell-based qHTS assay (AID 1963595; active = well fitted inhibition curve with a large enough effect in the signal ratio in the repeat runs, with a control signal flat; the % refers to the signal ratio)
Procedure, shortened: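 Cells were plated and grown for 24 h at 37 °C. Ro20-1724 (0.1 mM final) went in first, then compound for 10 min. NKH477 (200 nM) with quinpirole (12 nM) followed for 30 min at RT, then HTRF detection reagents for 1 h.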

[18] = cAMP Responsive Elements (CRE) small molecule agonists, cell-based qHTS assay (AID 1963590)
Procedure, shortened: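 Test agents in DMSO were incubated 3 h at 37 C/5% CO2 with CRE-bla HEK 293T cells seeded 18 h earlier; LiveBLAzer B/G FRET substrate was added and read after 2 h at room temperature.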

[19] = molecular target: Beta-2 adrenergic receptor (Homo sapiens) (UniProt P07550); test: Adrenergic beta2 receptor (ADRB2) small molecule agonists, cell-based qHTS assay (AID 1963593);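 also: CHO cells stably overexpressing human ADRB2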
Procedure, shortened: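 CHO cells stably over-expressing ADRB2 were plated overnight at 37C, then dosed with compounds plus a stimulation mix containing 100uM IBMX and 25uM Ro-20-1724 for 0.5hr at room temperature. cAMP was measured by HTRF competition, 1hr.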

[20] = p53 small molecule agonists, cell-based qHTS assay with human liver microsomes: qHTS cell viability counter screen (AID 1963579); also: nearly all actives have a fitted effect of over 45% in size
Procedure, shortened: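 Seed p53RE-bla cells at 4,000 per well; incubate 5 h at 37 C; add compound, human liver microsomes and NADPH; incubate 16 h at 37 C; add CellTiter-Glo; after 30 min at room temperature, read luminescence.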
% is scaled to controls: 0 for no effect and ±100 for the full control effect.

Sequence of 5-hydroxytryptamine receptor 2A (Homo sapiens) (P28223 whole entry, looked up): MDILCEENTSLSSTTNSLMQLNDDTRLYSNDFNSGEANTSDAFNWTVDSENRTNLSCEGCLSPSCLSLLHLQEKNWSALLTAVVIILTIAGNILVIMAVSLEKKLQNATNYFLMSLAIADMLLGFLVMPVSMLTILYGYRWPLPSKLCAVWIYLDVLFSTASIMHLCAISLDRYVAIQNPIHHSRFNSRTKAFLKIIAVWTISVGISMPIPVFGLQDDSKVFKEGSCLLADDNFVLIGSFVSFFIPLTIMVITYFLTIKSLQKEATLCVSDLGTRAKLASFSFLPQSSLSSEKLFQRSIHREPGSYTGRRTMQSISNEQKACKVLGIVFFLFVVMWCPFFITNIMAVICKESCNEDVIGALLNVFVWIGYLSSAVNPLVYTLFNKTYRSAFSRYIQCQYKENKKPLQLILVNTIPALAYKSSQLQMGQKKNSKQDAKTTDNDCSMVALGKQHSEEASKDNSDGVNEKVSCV
Sequence of D(2) dopamine receptor (Homo sapiens) (P14416 whole entry, looked up): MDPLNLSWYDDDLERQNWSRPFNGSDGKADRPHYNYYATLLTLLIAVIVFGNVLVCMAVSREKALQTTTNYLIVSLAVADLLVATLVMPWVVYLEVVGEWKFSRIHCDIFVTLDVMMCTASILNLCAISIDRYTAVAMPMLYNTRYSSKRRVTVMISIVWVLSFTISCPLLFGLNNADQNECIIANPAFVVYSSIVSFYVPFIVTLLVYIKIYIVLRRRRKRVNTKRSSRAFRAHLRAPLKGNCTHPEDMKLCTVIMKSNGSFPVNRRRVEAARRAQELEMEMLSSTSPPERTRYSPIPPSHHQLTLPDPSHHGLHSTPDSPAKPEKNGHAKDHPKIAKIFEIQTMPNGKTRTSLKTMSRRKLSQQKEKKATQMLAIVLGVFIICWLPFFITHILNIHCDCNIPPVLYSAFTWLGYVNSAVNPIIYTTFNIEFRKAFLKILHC
Sequence of Beta-2 adrenergic receptor (Homo sapiens) (P07550 whole entry, looked up): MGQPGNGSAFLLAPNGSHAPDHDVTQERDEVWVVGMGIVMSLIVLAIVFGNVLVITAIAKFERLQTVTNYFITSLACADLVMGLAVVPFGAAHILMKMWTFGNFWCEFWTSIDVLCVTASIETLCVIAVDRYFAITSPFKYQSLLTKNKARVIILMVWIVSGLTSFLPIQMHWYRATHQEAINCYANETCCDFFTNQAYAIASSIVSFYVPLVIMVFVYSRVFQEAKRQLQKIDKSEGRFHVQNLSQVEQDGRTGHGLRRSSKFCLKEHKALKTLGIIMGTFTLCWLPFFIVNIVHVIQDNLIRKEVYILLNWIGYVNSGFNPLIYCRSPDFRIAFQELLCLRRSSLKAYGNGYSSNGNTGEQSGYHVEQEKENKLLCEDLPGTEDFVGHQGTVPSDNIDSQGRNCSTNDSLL
Sequence of KiSS-1 receptor (Homo sapiens) (Q969F8 whole entry, looked up): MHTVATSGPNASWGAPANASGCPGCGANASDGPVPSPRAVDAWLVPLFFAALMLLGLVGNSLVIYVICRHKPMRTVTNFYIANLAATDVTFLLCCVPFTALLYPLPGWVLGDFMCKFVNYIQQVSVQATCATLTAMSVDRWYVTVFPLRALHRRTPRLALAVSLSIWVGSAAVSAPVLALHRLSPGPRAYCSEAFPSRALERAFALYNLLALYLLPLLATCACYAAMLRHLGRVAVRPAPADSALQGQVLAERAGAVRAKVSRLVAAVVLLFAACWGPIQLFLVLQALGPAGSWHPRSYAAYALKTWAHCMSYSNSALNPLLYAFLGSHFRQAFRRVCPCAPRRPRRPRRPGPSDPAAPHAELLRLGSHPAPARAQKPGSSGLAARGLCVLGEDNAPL
Sequence of Gonadotropin-releasing hormone receptor (Homo sapiens) (P30968 whole entry, looked up): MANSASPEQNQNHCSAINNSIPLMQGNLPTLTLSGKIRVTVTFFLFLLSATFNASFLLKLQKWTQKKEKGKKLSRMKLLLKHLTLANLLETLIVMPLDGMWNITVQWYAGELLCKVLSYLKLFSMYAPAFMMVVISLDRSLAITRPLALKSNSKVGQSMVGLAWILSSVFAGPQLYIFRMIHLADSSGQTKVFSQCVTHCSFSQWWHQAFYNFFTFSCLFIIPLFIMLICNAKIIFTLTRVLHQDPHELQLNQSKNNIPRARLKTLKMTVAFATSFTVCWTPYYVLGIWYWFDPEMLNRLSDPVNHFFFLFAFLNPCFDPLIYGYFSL
Sequence of Muscarinic acetylcholine receptor M1 (Homo sapiens) (P11229 whole entry, looked up): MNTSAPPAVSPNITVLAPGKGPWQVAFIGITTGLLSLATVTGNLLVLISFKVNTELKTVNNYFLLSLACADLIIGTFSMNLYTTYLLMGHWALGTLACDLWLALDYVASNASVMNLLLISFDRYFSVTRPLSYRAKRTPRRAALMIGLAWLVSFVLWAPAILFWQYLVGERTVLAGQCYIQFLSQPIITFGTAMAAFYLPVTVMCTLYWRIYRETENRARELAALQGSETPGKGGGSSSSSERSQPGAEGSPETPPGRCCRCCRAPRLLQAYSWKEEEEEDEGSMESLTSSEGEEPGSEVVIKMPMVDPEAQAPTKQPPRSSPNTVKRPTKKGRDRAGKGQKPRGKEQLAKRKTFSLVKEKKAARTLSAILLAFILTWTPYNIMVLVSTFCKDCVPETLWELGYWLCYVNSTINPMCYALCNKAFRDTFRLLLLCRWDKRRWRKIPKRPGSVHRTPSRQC

S=C(SSSSSSC(=S)N1CCCCC1)N1CCCCC1
inactive: activity, positive = activation [2] -39.1% [at 19 µM] | activity change [3] 9.84% [at 11.8 µM, active compounds read high] | activation [4] 1.75% [at 15.8 µM] | activation [5] 0.115% [at 11.8 µM] | activation [6] -17.2% [at 13.5 µM] | activation [7] -7.65% [at 13.6 µM] | activity change, negative = cytotoxicity [8] 9.63% [at 13.5 µM] | activation [9] -6.37% [at 13.5 µM] | activity, negative = inhibition [10] -4.42% [at 12.7 µM] | activation [11] 13.8% [at 15.9 µM] | activity, negative = inhibition [12] -12.9% [at 12.6 µM] | activation [13] 2.41% [at 15.8 µM] | activity change, negative = inhibition [14] -25.4% [at 18.9 µM] | activity change, negative = inhibition [15] 8.1% [at 19 µM] | activation [16] -0.326% [at 19 µM] | activity change, negative = inhibition [17] 1.15% [at 18.9 µM]
active: Potency [1] 134 nM

Cc1cc(C)cc([N+](=O)[O-])c1
inactive: Potency [1] | Potency [2] | Potency [3] | outcome [4] | outcome [5] | Potency [6] | Potency [7] | Potency [8] | Potency [9] | Potency [10] | Potency [11] | Potency [12] | Potency [13] | Potency [18] | Potency [14] | Potency [15] | Potency [16] | Potency [17]

CO[Si](CCCS)(OC)OC
inactive: Potency [1] | Potency [2] | Potency [3] | outcome [4] | outcome [5] | Potency [6] | Potency [7] | Potency [8] | Potency [9] | Potency [10] | Potency [11] | Potency [12] | Potency [13] | Potency [18] | Potency [14] | Potency [15] | Potency [19] | Potency [16] | Potency [17]

O=C(OCC(COC(=O)c1ccccc1)(COC(=O)c1ccccc1)COC(=O)c1ccccc1)c1ccccc1
inactive: Potency [1] | Potency [2] | Potency [3] | outcome [4] | outcome [5] | Potency [6] | Potency [7] | Potency [20] | Potency [8] | Potency [11] | Potency [12] | Potency [13] | Potency [14] | Potency [15] | Potency [19] | Potency [16] | Potency [17]

COc1ccc(CCC(=O)c2c(O)cc(O[C@@H]3O[C@H](CO)[C@@H](O)[C@H](O)[C@H]3O[C@@H]3O[C@@H](C)[C@H](O)[C@@H](O)[C@H]3O)cc2O)cc1O
inactive: Potency [1] | Potency [2] | Potency [3] | outcome [4] | outcome [5] | Potency [6] | Potency [7] | Potency [20] | Potency [9] | Potency [10] | Potency [11] | Potency [12] | Potency [13] | Potency [14] | Potency [15] | Potency [16] | Potency [17]

COc1ccc([C@@H]2Sc3ccccc3NC(=O)[C@@H]2O)cc1
inactive: Potency [1] | Potency [2] | Potency [3] | outcome [4] | outcome [5] | Potency [6] | Potency [7] | Potency [20] | Potency [9] | Potency [10] | Potency [11] | Potency [12] | Potency [13] | Potency [18] | Potency [15] | Potency [16] | Potency [17]

O=C(O)CC(C(=O)O)S(=O)(=O)O (centres undefined)
inactive: Potency [1] | Potency [2] | Potency [3] | outcome [4] | outcome [5] | Potency [6] | Potency [7] | Potency [8] | Potency [9] | Potency [10] | Potency [11] | Potency [12] | Potency [13] | Potency [18] | Potency [14] | Potency [15] | Potency [16] | Potency [17]

CC(C)=CC1CC(C)CCO1 (centres undefined)
inactive: Potency [1] | Potency [2] | Potency [3] | outcome [4] | outcome [5] | Potency [6] | Potency [7] | Potency [8] | Potency [9] | Potency [10] | Potency [11] | Potency [12] | Potency [13] | Potency [18] | Potency [14] | Potency [15] | Potency [16] | Potency [17]

CC(C)C/C=C(\C=O)c1ccccc1
inactive: Potency [1] | Potency [2] | Potency [3] | outcome [4] | outcome [5] | Potency [6] | Potency [7] | Potency [8] | Potency [9] | Potency [11] | Potency [12] | Potency [13] | Potency [18] | Potency [14] | Potency [15] | Potency [16] | Potency [17]

CCN(CC)C(=O)N1CCN(C)CC1
inactive: Potency [1] | Potency [2] | Potency [3] | outcome [4] | outcome [5] | Potency [6] | Potency [7] | Potency [8] | Potency [9] | Potency [10] | Potency [11] | Potency [12] | Potency [18] | Potency [14] | Potency [15] | Potency [19] | Potency [16] | Potency [17]

CC(=O)Nc1ccc(C)c(Cl)c1
inactive: Potency [1] | Potency [2] | Potency [3] | outcome [4] | outcome [5] | Potency [6] | Potency [7] | Potency [8] | Potency [9] | Potency [11] | Potency [12] | Potency [13] | Potency [18] | Potency [14] | Potency [15] | Potency [16] | Potency [17]

O=c1c(O)c(-c2ccc(O)cc2O)oc2cc(O)cc(O)c12
inactive: Potency [1] | Potency [2] | Potency [3] | outcome [4] | outcome [5] | Potency [6] | Potency [7] | Potency [8] | Potency [9] | Potency [10] | Potency [11] | Potency [12] | Potency [13] | Potency [15] | Potency [19]

O=C(O)CCC(=O)OC[C@@H](NC(=O)C(Cl)Cl)[C@H](O)c1ccc([N+](=O)[O-])cc1
inactive: Potency [1] | Potency [2] | Potency [3] | outcome [4] | outcome [5] | Potency [6] | Potency [7] | Potency [8] | Potency [9] | Potency [10] | Potency [11] | Potency [13] | Potency [18] | Potency [14] | Potency [15] | Potency [19] | Potency [16] | Potency [17]

NNc1nnc(NN)c2ccccc12
inactive: Potency [1] | Potency [2] | Potency [3] | outcome [4] | outcome [5] | Potency [6] | Potency [7] | Potency [8] | Potency [9] | Potency [11] | Potency [12] | Potency [13] | Potency [14] | Potency [15] | Potency [19] | Potency [16] | Potency [17]

CC1(C)OC(=O)Nc2ccc(Br)cc21
inactive: Potency [1] | Potency [2] | Potency [3] | outcome [4] | outcome [5] | Potency [6] | Potency [7] | Potency [8] | Potency [9] | Potency [10] | Potency [12] | Potency [13] | Potency [18] | Potency [15] | Potency [16] | Potency [17]
